The text below walks through data of the supplement of paper PMC4022240.

± gives the standard deviation.

Test in all cases: peptide microarray binding signal (635 nm), min-max normalized on array (fraction of array maximum); higher = stronger binding
Settings in all cases: peptide region: H3 11-23

Assay [1] deals with T1, HaloTag-ATRX ADD domain (163-292).
T1 chain: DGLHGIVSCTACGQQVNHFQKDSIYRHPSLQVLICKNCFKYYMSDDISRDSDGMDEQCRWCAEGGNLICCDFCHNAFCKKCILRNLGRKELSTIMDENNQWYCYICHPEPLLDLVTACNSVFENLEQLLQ
Put shortly:
(§1)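 Triplicate spots of histone 13-mer peptide–cellulose conjugates with a Cy3 tracer were printed on nitrocellulose and probed for 1 h at 4°C with biotin-labelled HaloTag reader fusions (10 nM to 1 μM) plus streptavidin-Alexa Fluor 647 or rabbit histone antibodies (1:10,000 to 1:2,000) plus anti-rabbit Alexa 647. An Axon GenePix 4000B read the 635 nm channel. Binding signal is the spot-triplicate mean intensity after min-max scaling within each library.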

The target in assay [2] is HaloTag-ING2 PHD (mouse Ing2 200-280). Put shortly:
as §1

For assay [3], the target named is anti-H3K4me3 antibody ab8580. The method in brief: as §1
Assay [4] has as its target anti-H3K9me3 antibody ab8898. The method in brief: as §1
The mark [5] stands for this setting: peptide modifications: H3K18me3, binder concentration: 1:2,000 dilution.
[6] abbreviates: peptide modifications: H3K18me3, binder concentration: 1:10,000 dilution.
Setting [7] is: peptide modifications: H3K14me3 H3R17me2a, binder concentration: 1:2,000 dilution.
The mark [8] stands for this setting: peptide modifications: H3K14me3 H3R17me2a, binder concentration: 1:10,000 dilution.
Where [9] appears, read: peptide modifications: H3K14me3 H3R17cit, binder concentration: 1:2,000 dilution.
[10] abbreviates: peptide modifications: H3K14me3 H3R17cit, binder concentration: 1:10,000 dilution.
[11] abbreviates: peptide modifications: H3K14me2 H3K18me3, binder concentration: 1:2,000 dilution.
Where [12] appears, read: peptide modifications: H3K14me2 H3K18me3, binder concentration: 1:10,000 dilution.
The mark [13] stands for this setting: peptide modifications: H3K14me3 H3K18ac, binder concentration: 1:2,000 dilution.
Setting [14] is: peptide modifications: H3K14me3 H3K18ac, binder concentration: 1:10,000 dilution.
[15] abbreviates: peptide modifications: H3K14me2 H3K18me2, binder concentration: 1:2,000 dilution.
Setting [16] is: peptide modifications: H3K14me2 H3K18me2, binder concentration: 1:10,000 dilution.
Setting [17] is: peptide modifications: H3K14me3 H3K18me2, binder concentration: 1:2,000 dilution.
Where [18] appears, read: peptide modifications: H3K14me3 H3K18me2, binder concentration: 1:10,000 dilution.
The mark [19] stands for this setting: peptide modifications: H3K14me3 H3R17me1, binder concentration: 1:2,000 dilution.
Setting [20] is: peptide modifications: H3K14me3 H3R17me1, binder concentration: 1:10,000 dilution.
Where [21] appears, read: peptide modifications: H3K18me1, binder concentration: 1:2,000 dilution.
Where [22] appears, read: peptide modifications: H3K18me1, binder concentration: 1:10,000 dilution.
[23] abbreviates: peptide modifications: H3K14me3 H3K18me3, binder concentration: 1:2,000 dilution.
Where [24] appears, read: peptide modifications: H3K14me3 H3K18me3, binder concentration: 1:10,000 dilution.

Regarding TGGKAPRKQLATK [H3 11-23 T G G K A P R Kme3 Q L A T K], the “peptide microarray binding signal” value in assay [1] (peptide modifications: H3K18me3, binder concentration: 50 nM) came out at 0.0107 ± 0.00077; in assay [1] (peptide modifications: H3K18me3, binder concentration: 500 nM) it was 0.0257 ± 0.0005; in assay [2] (peptide modifications: H3K18me3, binder concentration: 10 nM) it was 0.00937 ± 0.00052; in assay [2] (peptide modifications: H3K18me3, binder concentration: 100 nM), 0.0178 ± 0.0018; in assay [3] (setting [5]) it was 0.257 ± 0.035; in assay [3] (setting [6]) it was 0.263 ± 0.14. Also, the “peptide microarray binding signal” value in assay [4] (setting [5]) was 0.0698 ± 0.0096; in assay [4] (setting [6]) it was 0.0292 ± 0.0022.
With TGGKAPRKQLATK [H3 11-23 T G G Kme3 A P Rme2a K Q L A T K], the “peptide microarray binding signal” value was 0.0192 ± 0.0025 in assay [1] (peptide modifications: H3K14me3 H3R17me2a, binder concentration: 50 nM); 0.027 ± 0.0031 in assay [1] (peptide modifications: H3K14me3 H3R17me2a, binder concentration: 500 nM); 0.0158 ± 0.0011 in assay [2] (peptide modifications: H3K14me3 H3R17me2a, binder concentration: 10 nM); 0.0298 ± 0.0018 in assay [2] (peptide modifications: H3K14me3 H3R17me2a, binder concentration: 100 nM); 0.0582 ± 0.0093 in assay [3] (setting [7]); 0.0419 ± 0.0073 in assay [3] (setting [8]). The entries for the “peptide microarray binding signal” value in assay [4] (setting [7]) and in assay [4] (setting [8]) were 0.133 ± 0.0046 and 0.0547 ± 0.0033, respectively.
For TGGKAPRKQLATK [H3 11-23 T G G Kme3 A P Rcit K Q L A T K], the “peptide microarray binding signal” value was found to be 0.00273 ± 3.1e-05 in assay [1] (peptide modifications: H3K14me3 H3R17cit, binder concentration: 50 nM); 0.003095 ± 2.4e-05 in assay [1] (peptide modifications: H3K14me3 H3R17cit, binder concentration: 500 nM); 0.00603 ± 0.00019 in assay [2] (peptide modifications: H3K14me3 H3R17cit, binder concentration: 10 nM); 0.00709 ± 0.00015 in assay [2] (peptide modifications: H3K14me3 H3R17cit, binder concentration: 100 nM); 0.00325 ± 7.6e-05 in assay [3] (setting [9]); 0.00257 ± 6e-05 in assay [3] (setting [10]). In addition, the “peptide microarray binding signal” value is 0.00877 ± 0.0011 in assay [4] (setting [9]) and 0.00519 ± 0.00016 in assay [4] (setting [10]).
In the case of TGGKAPRKQLATK [H3 11-23 T G G Kme2 A P R Kme3 Q L A T K], the “peptide microarray binding signal” value worked out at 0.00646 ± 0.00024 in assay [1] (peptide modifications: H3K14me2 H3K18me3, binder concentration: 50 nM); 0.009572 ± 8e-05 in assay [1] (peptide modifications: H3K14me2 H3K18me3, binder concentration: 500 nM); 0.00859 ± 0.00099 in assay [2] (peptide modifications: H3K14me2 H3K18me3, binder concentration: 10 nM); 0.0188 ± 0.0022 in assay [2] (peptide modifications: H3K14me2 H3K18me3, binder concentration: 100 nM); 0.54 ± 0.11 in assay [3] (setting [11]); 0.4 ± 0.12 in assay [3] (setting [12]). Moreover, the figures for the “peptide microarray binding signal” value in assay [4] (setting [11]) and in assay [4] (setting [12]) were 0.0567 ± 0.005 and 0.0291 ± 0.002, respectively.
Turning to TGGKAPRKQLATK [H3 11-23 T G G Kme3 A P R Kac Q L A T K], the “peptide microarray binding signal” value stood at 0.00646 ± 0.00042 in assay [1] (peptide modifications: H3K14me3 H3K18ac, binder concentration: 50 nM); 0.0102 ± 0.00058 in assay [1] (peptide modifications: H3K14me3 H3K18ac, binder concentration: 500 nM); 0.0146 ± 0.00098 in assay [2] (peptide modifications: H3K14me3 H3K18ac, binder concentration: 10 nM); 0.032 ± 0.004 in assay [2] (peptide modifications: H3K14me3 H3K18ac, binder concentration: 100 nM); 0.06 ± 0.018 in assay [3] (setting [13]); 0.0259 ± 0.0059 in assay [3] (setting [14]). Further, the “peptide microarray binding signal” value in assay [4] (setting [13]) is 0.0686 ± 0.018; in assay [4] (setting [14]), 0.0246 ± 0.0023.
Take TGGKAPRKQLATK [H3 11-23 T G G Kme2 A P R Kme2 Q L A T K]: the “peptide microarray binding signal” value in assay [1] (peptide modifications: H3K14me2 H3K18me2, binder concentration: 50 nM) stood at 0.00868 ± 0.00041; in assay [1] (peptide modifications: H3K14me2 H3K18me2, binder concentration: 500 nM), 0.0137 ± 0.0018; in assay [2] (peptide modifications: H3K14me2 H3K18me2, binder concentration: 10 nM), 0.00555 ± 0.00016; in assay [2] (peptide modifications: H3K14me2 H3K18me2, binder concentration: 100 nM) it was 0.0111 ± 0.00051; in assay [3] (setting [15]) it was 0.0136 ± 0.0033; in assay [3] (setting [16]) it was 0.0097 ± 0.0018. Further, the “peptide microarray binding signal” value in assay [4] (setting [15]) was 0.00616 ± 0.00078; in assay [4] (setting [16]), 0.00536 ± 0.00032.
As for TGGKAPRKQLATK [H3 11-23 T G G Kme3 A P R Kme2 Q L A T K], the “peptide microarray binding signal” value in assay [1] (peptide modifications: H3K14me3 H3K18me2, binder concentration: 50 nM) is 0.0154 ± 0.00095; in assay [1] (peptide modifications: H3K14me3 H3K18me2, binder concentration: 500 nM), 0.00933 ± 0.00068; in assay [2] (peptide modifications: H3K14me3 H3K18me2, binder concentration: 10 nM), 0.0107 ± 0.0026; in assay [2] (peptide modifications: H3K14me3 H3K18me2, binder concentration: 100 nM), 0.0194 ± 0.008; in assay [3] (setting [17]) it was 0.0408 ± 0.02; in assay [3] (setting [18]), 0.0276 ± 0.0038. For the same molecule, the “peptide microarray binding signal” value in assay [4] (setting [17]) was 0.0775 ± 0.0048; in assay [4] (setting [18]) it was 0.0328 ± 0.0026.
On to TGGKAPRKQLATK [H3 11-23 T G G Kme3 A P Rme K Q L A T K], for which the “peptide microarray binding signal” value in assay [1] (peptide modifications: H3K14me3 H3R17me1, binder concentration: 50 nM) amounted to 0.0176 ± 0.0022; in assay [1] (peptide modifications: H3K14me3 H3R17me1, binder concentration: 500 nM), 0.0147 ± 0.00081; in assay [2] (peptide modifications: H3K14me3 H3R17me1, binder concentration: 10 nM), 0.00609 ± 0.00015; in assay [2] (peptide modifications: H3K14me3 H3R17me1, binder concentration: 100 nM), 0.00772 ± 0.00033; in assay [3] (setting [19]), 0.00823 ± 0.00055; in assay [3] (setting [20]), 0.00502 ± 0.00025. In addition, the results for the “peptide microarray binding signal” value in assay [4] (setting [19]) and in assay [4] (setting [20]) were 0.0269 ± 0.0047 and 0.0115 ± 0.00069, respectively.
Take TGGKAPRKQLATK [H3 11-23 T G G K A P R Kme Q L A T K]: the “peptide microarray binding signal” value in assay [1] (peptide modifications: H3K18me1, binder concentration: 50 nM) turned out to be 0.00433 ± 0.00015; in assay [1] (peptide modifications: H3K18me1, binder concentration: 500 nM) it was 0.0187 ± 0.00044; in assay [2] (peptide modifications: H3K18me1, binder concentration: 10 nM), 0.00979 ± 0.0017; in assay [2] (peptide modifications: H3K18me1, binder concentration: 100 nM), 0.0252 ± 0.0035; in assay [3] (setting [21]) it was 0.00217 ± 0.00021; in assay [3] (setting [22]) it was 0.00108 ± 1.9e-05. Further, the “peptide microarray binding signal” value in assay [4] (setting [21]) came to 0.00293 ± 8.2e-05; in assay [4] (setting [22]), 0.00173 ± 6e-05.
As for TGGKAPRKQLATK [H3 11-23 T G G Kme3 A P R Kme3 Q L A T K], the “peptide microarray binding signal” value turned out to be 0.00652 ± 5.7e-05 in assay [1] (peptide modifications: H3K14me3 H3K18me3, binder concentration: 50 nM); 0.00876 ± 0.00042 in assay [1] (peptide modifications: H3K14me3 H3K18me3, binder concentration: 500 nM); 0.00865 ± 0.0015 in assay [2] (peptide modifications: H3K14me3 H3K18me3, binder concentration: 10 nM); 0.0149 ± 0.0019 in assay [2] (peptide modifications: H3K14me3 H3K18me3, binder concentration: 100 nM); 0.45 ± 0.069 in assay [3] (setting [23]); 0.408 ± 0.048 in assay [3] (setting [24]). Also, the figures for the “peptide microarray binding signal” value in assay [4] (setting [23]) and in assay [4] (setting [24]) were 0.18 ± 0.013 and 0.0505 ± 0.0048, respectively.
